Test [1] is described as follows: AP1 Signaling Pathway (AID 357). Also: % is scaled to controls: 0 for no effect and ±100 for the full control effect. The note with it: ME-180 AP-1-bla reporter, EGF-induced, beta-lactamase ratio, 5 h; at 7.69 µM (top of the series) unless noted. An outline of the steps:
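AP-1-bla ME-180 cells with beta-lactamase reporter under AP-1 response element, stimulated with EC50 EGF; compounds titrated, 5 hours at 37 degrees Celsius. CCF4 read at 460/530 nm ratio; positive and negative modulators judged by AC50.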

Test [2] has as its target Cytochrome P450 1A2 (Homo sapiens) (UniProt P05177). Briefly: p450-cyp1a2 (AID 410; calls by dose curve; also: potency is read from the fitted curve at half-maximal effect;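 as to activity change, negative = inhibition: -100% = full effect of reference inhibitor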). A digest of the protocol: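 20nM CYP1A2, 100uM Luciferin-ME (=Km), 100mM KPO4; cpd 10 min RT; +NADPH regen, 60 min RT; stop/detect 20 min; luminescence. Normalized to furafylline 57 uM = full inhibition.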
The nature of test [3]: NFAT Signaling Pathway (AID 444).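 Also: carbachol stimulus at about its EC50 of 1 µM final; % is scaled to controls: 0 for no effect and ±100 for the full control effect.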 Particulars: Jurkat NFAT-bla M1, carbachol, beta-lactamase ratio, 5 h; at 7.69 µM (top of the series) unless noted. An outline of the steps:
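Read-out: CCF4 FRET ratio (460 nm/530 nm) after 1 h RT dye loading, used for %activity and AC50 from titration series. Cells: Jurkat NFAT-β-lactamase/M1 line, treated with compound plus 1 uM carbachol for 5 h, 37 °C.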

Test [4] in a line: Stat Signaling Pathway (AID 446).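 Also: ME-180 cervical cancer cells given 40 pM IL-6 alongside compound; SIE-controlled beta-lactamase reporter measured as 460/530 nm FRET emission ratio; % is scaled to controls: 0 for no effect and ±100 for the full control effect.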 Particulars: ME-180 (cervical carcinoma) SIE beta-lactamase reporter, IL-6 stimulated, 5 h; at 7.69 µM (top of the series) unless noted. A digest of the protocol: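 Normalization used AC90 stimulation (300 pM IL-6) and AC90 inhibition (125 nM pan-JAK inhibitor at 40 pM IL-6). The underlying signal is SIE-driven beta-lactamase in ME-180 cells after 5 h IL-6 exposure with compound.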

Test [5] deals with 3',5'-cyclic-AMP phosphodiesterase 4B (Homo sapiens) (UniProt Q07343). Put plainly: qHTS Assay for Inhibitors of PDE-IV (AID 607; active = well fitted activation curve with a large enough effect in the main read-out, with a control signal flat, not every such curve was filed as active; also: % of control where 0% means no effect). A digest of the protocol:
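HEK293 ACTOne cells with CNG channel (1000/well), endogenous PDE4; membrane potential dye, compounds up to 22.9 uM final. Fluorescence Ex 535/Em 590; RO 20-1724 (100 uM final) as reference.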
(qHTS replaces the single test concentration by a dilution series.)

The values that follow come from PubChem BioAssay (NCATS).

“And” between values parts separate entries of the source, which are not always exact repeats. Equal entries are not always repeated. Records with an inconclusive call do not appear. A number with no mark means an inactive call. The source made the active and inactive calls. Unless noted, calls follow the shape of the dose curve; as a rule, active = well fitted curve in either direction with a large enough effect (not every such curve was filed as active); inconclusive = small, poorly fitted or top-dose-only effect, or another doubt; inactive = flat fitted curve, though single readings scatter.

Sequence of Cytochrome P450 1A2 (Homo sapiens) (P05177 whole entry, looked up): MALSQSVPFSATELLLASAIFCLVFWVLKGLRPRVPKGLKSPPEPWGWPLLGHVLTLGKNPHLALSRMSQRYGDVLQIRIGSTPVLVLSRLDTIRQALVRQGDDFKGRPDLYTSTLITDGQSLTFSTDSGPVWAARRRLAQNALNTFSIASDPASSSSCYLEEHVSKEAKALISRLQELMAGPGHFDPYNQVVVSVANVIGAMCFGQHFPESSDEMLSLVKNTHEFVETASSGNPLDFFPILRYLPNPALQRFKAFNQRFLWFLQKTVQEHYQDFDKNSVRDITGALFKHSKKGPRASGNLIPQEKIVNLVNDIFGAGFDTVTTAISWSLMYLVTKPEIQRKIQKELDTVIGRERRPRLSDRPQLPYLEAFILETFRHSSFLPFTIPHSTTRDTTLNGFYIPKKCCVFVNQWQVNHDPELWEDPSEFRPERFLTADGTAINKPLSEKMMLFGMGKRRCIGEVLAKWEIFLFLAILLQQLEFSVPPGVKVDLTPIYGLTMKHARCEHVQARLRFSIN
Sequence of 3',5'-cyclic-AMP phosphodiesterase 4B (Homo sapiens) (Q07343 whole entry, looked up): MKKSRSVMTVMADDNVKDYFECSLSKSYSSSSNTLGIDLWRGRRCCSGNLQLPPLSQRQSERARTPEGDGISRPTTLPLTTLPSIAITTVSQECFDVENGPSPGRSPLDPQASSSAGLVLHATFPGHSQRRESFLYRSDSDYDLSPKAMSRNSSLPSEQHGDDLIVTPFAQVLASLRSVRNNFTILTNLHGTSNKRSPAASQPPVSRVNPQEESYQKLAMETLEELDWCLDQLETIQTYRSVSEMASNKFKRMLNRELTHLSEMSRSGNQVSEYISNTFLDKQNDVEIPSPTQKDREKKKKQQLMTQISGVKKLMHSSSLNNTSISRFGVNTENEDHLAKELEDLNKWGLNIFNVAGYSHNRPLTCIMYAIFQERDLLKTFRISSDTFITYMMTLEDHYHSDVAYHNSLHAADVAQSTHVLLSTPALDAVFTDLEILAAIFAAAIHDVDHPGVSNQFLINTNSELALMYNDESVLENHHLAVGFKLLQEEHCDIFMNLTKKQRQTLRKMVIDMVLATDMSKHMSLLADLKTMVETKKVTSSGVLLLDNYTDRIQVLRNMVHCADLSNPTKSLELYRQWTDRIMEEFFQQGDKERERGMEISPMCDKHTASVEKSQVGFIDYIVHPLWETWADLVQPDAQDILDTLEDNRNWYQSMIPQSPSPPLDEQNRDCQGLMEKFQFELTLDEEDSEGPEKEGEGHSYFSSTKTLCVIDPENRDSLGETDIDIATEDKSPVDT

`O=C(O)[C@H]1CCN1`: the activity change, negative = inhibition is -3.07% [at 38 µM] in test [1] and 0.684% [at 38 µM] in test [3]. Moreover, the Potency entry in test [2] is “inactive”. The activity, negative = inhibition in test [4] is 3.4% [at 38 µM]. The outcome in test [5] was inactive.
For the compound `COc1ccc2c3c1O[C@@H]1C(=O)CC[C@@]4(O)[C@@H](C2)N(CC2CC2)CC[C@]314`, the activity change, negative = inhibition in test [1] was -5.48% [at 38 µM]; in test [3] it was -9.4% [at 38 µM]. Moreover, the Potency result in test [2] is “inactive”. The activity, negative = inhibition in test [4] is 4.82% [at 38 µM]. Moreover, in test [5], the outcome was inactive.
For `C[C@]12CC[C@H](O)CC1=CC[C@@H]1[C@H]2CC[C@]2(C)C(=O)CC[C@H]12`, the figures for the activity change, negative = inhibition in test [1] and in test [3] were 1.1% [at 38 µM] and 2.55% [at 38 µM], respectively. Besides, the Potency result in test [2] was “inactive”. Further, in test [4], the activity, negative = inhibition was 3.87% [at 38 µM]. Besides, the call in test [5] was inactive.
With `C[N+]1(C)C2CC(OC(=O)C(CO)c3ccccc3)CC1[C@@H]1O[C@H]21` (some centres undefined), the activity change, negative = inhibition was -8.85% [at 38 µM] and -6.94% [at 38 µM] in test [1]; -56.8% [at 38 µM] (active) in test [3]. In test [2], the Potency result was “inactive”. Besides, the activity, negative = inhibition in test [4] is 5.12% [at 38 µM] and -2.5% [at 38 µM].
`N[C@H](Cc1ccc(N(CCCl)CCCl)cc1)C(=O)O`: the results for the activity change, negative = inhibition in test [1] and in test [3] were 23.8% [at 38 µM] and -21.6% [at 38 µM], respectively. Moreover, the Potency in test [2] is 15.8 µM (active). In addition, the activity, negative = inhibition in test [4] is 4.88% [at 38 µM]. The compound was classed as inactive in test [5].
For `NC[C@H](O)c1cc(O)c(O)cc1F`, in that order: -2.42% [at 38 µM], 4.54% [at 38 µM], “inactive”, 10.9% [at 38 µM] and “inactive”.
Regarding `COc1cc(C[C@H](C)N)c(OC)cc1I`, the activity change, negative = inhibition in test [1] is 8.22% [at 38 µM] and 4.79% [at 38 µM]; in test [3], -22.6% [at 38 µM] and -16.3% [at 38 µM]. For the same compound, the Potency in test [2] is 6.31 µM (active) and 12.6 µM (active). For the same compound, in test [4], the activity, negative = inhibition is -6.07% [at 38 µM]. In test [5], the call was inactive.
For `C[C@@]12CC[C@H]3[C@@H](CC[C@@H]4C[C@H](O)CC[C@]43C)[C@H]1CC[C@H]2O`, the activity change, negative = inhibition in test [1] is -12.3% [at 38 µM]; in test [3], 6.96% [at 38 µM]. Also, in test [2], the Potency is 15.8 µM (active). For the same compound, the activity, negative = inhibition in test [4] was 24.5% [at 38 µM]. The compound was called inactive in test [5].
`CC(C)[C@@]1(NC(=O)[C@@H]2C=C3c4cccc5[nH]cc(c45)C[C@@H]3N(C)C2)O[C@]2(O)[C@H]3CCCN3C(=O)[C@H](Cc3ccccc3)N2C1=O`: the activity change, negative = inhibition in test [1] is -14% [at 38 µM]; in test [3], 4.28% [at 38 µM]. Besides, in test [2], the Potency was 10 µM (active). In addition, in test [4], the activity, negative = inhibition is 8.76% [at 38 µM]. For the same compound, in test [5], the call was inactive.
In the case of `c1ccc2c(c1)Sc1ccccc1N2C[C@H]1CN2CCC1CC2`, the results for the activity change, negative = inhibition in test [1] and in test [3] were 24.9% and -73.4% (active), respectively. Further, the Potency result in test [2] was “inactive”. Besides, the activity, negative = inhibition in test [4] was 9.78%. Further, the outcome in test [5] was inactive.
Regarding `O=C(Nc1cc[c]([Sb](=[O])([OH])[OH])cc1)c1ccccc1`, the activity change, negative = inhibition in test [1] is -1.71%; in test [3], 23.1%. Also, the Potency in test [2] is 5.01 µM (active). Besides, the activity, negative = inhibition in test [4] is -1.59%. Also, the call in test [5] was inactive.
As for `[N-]=[N+]=CC(=O)CC[C@H](N)C(=O)O`, the activity change, negative = inhibition in test [1] was 6.38%; in test [3], -6.88%. In addition, the Potency result in test [2] was “inactive”. For the same compound, the activity, negative = inhibition in test [4] is 6.39%. The compound was classed as inactive in test [5].
As to `O=[As](O)(O)c1ccc2nc3cc([As](=O)(O)O)ccc3nc2c1`, the results for the activity change, negative = inhibition in test [1] and in test [3] were 0.372% and 20.7%, respectively. In test [2], the Potency result is “inactive”. The activity, negative = inhibition in test [4] is -4.42%. Further, the call in test [5] was inactive.
Turning to `NCCc1ccc(S(=O)(=O)O)cc1[N+](=O)[O-]`, the activity change, negative = inhibition was -10.6% in test [1] and -27.3% in test [3]. The Potency entry in test [2] is “inactive”. The activity, negative = inhibition in test [4] was 1.75%. For the same compound, in test [5], the call was inactive.
For `CC(=O)[C@@H]1CC[C@H]2[C@H]3CC[C@H]4C[C@@H](O)CC[C@]4(C)[C@@H]3CC[C@]12C`, the values for the activity change, negative = inhibition in test [1] and in test [3] were 11.2% [at 38 µM] and -10.3% [at 38 µM], respectively. The Potency in test [2] is 10 µM (active). Also, the activity, negative = inhibition in test [4] is -25.9% [at 38 µM]. Besides, the compound was called inactive in test [5].
Turning to `CC(C)[C@@]1(NC(=O)[C@H]2C[C@H]3c4cccc5[nH]cc(c45)C[C@@H]3N(C)C2)O[C@]2(O)[C@H]3CCCN3C(=O)[C@H](Cc3ccccc3)N2C1=O`, the activity change, negative = inhibition in test [1] was -10% [at 38 µM]; in test [3], 1.76% [at 38 µM]. In addition, the Potency result in test [2] was “inactive”. Moreover, the activity, negative = inhibition in test [4] was -34.2% [at 38 µM]. The outcome in test [5] was inactive.
Regarding `O[C@H](CN1CC1)[C@@H](O)CN1CC1`, the activity change, negative = inhibition in test [1] was 10.5%; in test [3], -21.2%. Further, in test [2], the Potency result was “inactive”. Besides, the activity, negative = inhibition in test [4] is 2.88%. For the same compound, the compound was classed as inactive in test [5].
